Screening results deposited in PubChem by several laboratories.
In the library only some 3% were active in any assay of this set; here they are far more common.
HMGR II inh = inhibitors of E. faecalis class II HMGR, primary screen, biochemical, Enterococcus faecalis | HMG-CoA reductase (Enterococcus faecalis, mvaE) | purified E. faecalis HMGR, NADPH absorbance 340 nm kinetic | inhibition, % at 10 µM | actives 0.41% (n = 190,000);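 active means inhibition above a set limit, the median over all tested compounds plus 3 SD, cut at about 9.5% in these data; inconclusive means no clear call, values can overlap the other calls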;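 further: enzyme runs in reverse so mevalonate oxidation gives rising NADPH absorbance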
TNF death inh = inhibitors of TNF-alpha triggered necroptosis, primary screen, cell-based, Jurkat FADD-/-, single concentration | AID 463075, 2010 | actives 0.068% (n = 220,000) | Jurkat FADD-/- TNF necroptosis rescue, ATP luminescence, 24 h; 0 = TNF only, 100 = no-TNF cells | activation (protection from cell death), % at 10 µM;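 active means activation, meaning protection from cell death, of at least 50% relative to plate controls; inactive means activation below 50%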;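 further: necroptosis triggered by 40 ng/mL TNF-alpha added together with compound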
ROMK mod = ROMK potassium channel modulators, primary screen, cell-based, thallium flux, MLSMR library | ATP-sensitive inward rectifier potassium channel 1 (Homo sapiens), P48048 | Tet-inducible ROMK, thallium flux fluorescence; actives lie on both sides | B-score at 10 µM | actives 2% (n = 130,000) | AID 1918, 2009;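 active means signal ratio slope over the read window, or its plate-corrected B-score, at least 3 SD from the plate mean, either direction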;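 further: B-score of the F/F0 ratio slope over 7 to 12 s after thallium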
Target sequence (P48048 whole entry, looked up): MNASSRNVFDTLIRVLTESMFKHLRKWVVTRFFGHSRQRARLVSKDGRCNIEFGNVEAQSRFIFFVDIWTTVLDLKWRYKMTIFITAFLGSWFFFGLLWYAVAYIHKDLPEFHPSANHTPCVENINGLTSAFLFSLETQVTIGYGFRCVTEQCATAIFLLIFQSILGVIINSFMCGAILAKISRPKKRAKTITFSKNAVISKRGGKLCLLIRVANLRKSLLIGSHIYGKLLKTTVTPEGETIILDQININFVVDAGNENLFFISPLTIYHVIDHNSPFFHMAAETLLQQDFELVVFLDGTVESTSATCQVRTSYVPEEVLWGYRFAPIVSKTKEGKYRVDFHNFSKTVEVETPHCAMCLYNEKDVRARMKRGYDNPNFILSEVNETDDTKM
Calpain2 inh = inhibitors of pig calpain II, primary screen, biochemical, fluorogenic peptide substrate, 1536-well; AID 1236, 2008; actives 0.37% (n = 220,000); purified calpain II, 30 min; inhibition, % at 16 µM;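 active means inhibition above about 50%, limit read from the data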
zVAD death inh = inhibitors of zVAD-triggered necroptosis, primary screen, L929 cells. L929 zVAD necroptosis rescue, ATP luminescence, 24 h; with zVAD 60 µM. viability rescue, % at 10 µM. actives 0.38% (n = 220,000);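 active means activation, scaled between plate controls, above about 75%, limit read from the data; inactive means activation under that limit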
14-3-3 Bad inh = inhibitors of 14-3-3 zeta/Bad binding, primary screen, biochemical, TR-FRET, bovine 14-3-3 zeta. inhibition, % at 21.7 µM. actives 0.71% (n = 220,000). AID 781, 2007. TR-FRET 14-3-3zeta/Dy647-pBad peptide displacement, 1 h. 14-3-3 protein zeta/delta (Bos taurus), P63103;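 active means inhibition above about 70%, limit read from the data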
Target sequence (P63103 whole entry, looked up): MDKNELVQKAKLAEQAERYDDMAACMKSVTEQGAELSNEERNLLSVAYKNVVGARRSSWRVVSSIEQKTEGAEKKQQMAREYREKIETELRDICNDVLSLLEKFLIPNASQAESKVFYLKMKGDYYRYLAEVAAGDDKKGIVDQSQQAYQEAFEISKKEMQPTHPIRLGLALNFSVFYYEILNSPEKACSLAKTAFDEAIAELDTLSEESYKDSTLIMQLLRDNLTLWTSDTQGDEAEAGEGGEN
ROMK retest = ROMK channel modulator hit retest, confirmation, cell-based, thallium flux, duplicate, resupplied hits | shares compounds with ROMK mod | fluorescence ratio; stronger effect = lower value | normalized thallium flux (F/F0 slope) at 10 µM | actives 54% (n = 3,000);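 active means Flux at 10 µM at least 3 SD below or above vehicle control mean in one or both replicates; inconclusive means no clear call, values can overlap the other calls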
Numbers stand for hits; n = inactive; u = inconclusive; x = no result shown.

SMILES | HMGR II inh | TNF death inh | ROMK mod | Calpain2 inh | zVAD death inh | 14-3-3 Bad inh | ROMK retest
O=C(C1=NNCC1c1ccccc1)C1OC1c1ccccc1 (centres undefined) | x | n | n | n | n | n | x
CC(C)CNC(=S)NC1CC2CCCC(C1)N2C1CCCCC1 (centres undefined) | n | n | n | n | n | n | 0.0542
O=c1cc2c(nn1Cc1cccc([N+](=O)[O-])c1)-c1ccccc1CC2 | n | n | -8.35 | n | n | n | 0.053
CC1(C)C2CC=C(/C=N/NC(=S)Nc3cccnc3)C1C2 (centres undefined) | n | n | -3.1 | n | n | n | n
CCn1c(/C=C/N(C(C)=O)c2ccccc2)[n+](CCCS(=O)(=O)[O-])c2cc(Cl)c(Cl)cc21 | n | n | n | n | n | n | x
CS(=O)(=O)Nc1ccc(C2=NN(C(=O)c3ccco3)C(c3ccccc3F)C2)cc1 (centres undefined) | n | n | n | n | n | n | x
CCOc1cc(Br)c(C=O)cc1OCC | n | n | 2.9 | n | n | n | 0.1
N#Cc1ccccc1S(=O)(=O)N1CCN(CC(O)c2ccccc2)CC1 (centres undefined) | n | n | n | n | n | n | x
Cc1ccc(C(C)C)c(OCC(=O)NN=C(CCl)CCl)c1 | x | n | -4.64 | n | n | n | 0.0602
O=C1C2C3C=CC(C3)C2C(=O)N1CCCO (centres undefined) | n | n | x | n | n | n | x
COc1ccc(Br)cc1CNC(=O)CCCc1cn(C)c2ccccc12 | n | n | n | n | x | n | x
CCOC(=O)c1ccc(N2C(=O)c3n[nH]c(C)c3C2c2ccc(OC)c(OC)c2)cc1 (centres undefined) | n | n | x | n | n | n | n
CN(C)CCCC1(O)c2ccccc2C=Cc2ccccc21 | n | n | n | n | n | n | x
CCC(C)NCCC(=O)Nc1ccc(Cl)c(S(=O)(=O)Nc2ccc(Cl)cc2)c1 (centres undefined) | n | n | -4.07 | n | n | n | 0.0637
CC(C)N1CCc2c(sc(NC(=O)CCc3ccccc3)c2C(N)=O)C1 | n | n | n | n | n | n | x
C=CCOC(=O)C1=C(C)NC(SCC(=O)Nc2nccs2)=C(C#N)C1c1ccc(Cl)cc1 (centres undefined) | n | n | x | n | n | n | x
CCC(=O)n1nc(-c2cccnc2)nc1NCc1ccc(OC)cc1 | n | n | x | n | n | n | x
Cc1cc(C)n2nc(C(=O)Nc3ccc4c(c3)CCC4)nc2n1 | n | n | n | n | n | n | x
Cc1cccc(CC2SC(N)=NC2=O)c1 (centres undefined) | n | n | n | n | n | n | x
COc1ccc(OC)c(CNC(=O)CCCc2cn(C)c3ccccc23)c1 | n | n | 1.3 | n | x | n | u
Cc1cc(N2CCCCC2)nc(NCc2ccccc2)n1 | n | n | x | n | n | n | 0.0653
CN(C)S(=O)(=O)c1ccc(C(=O)Nc2nnc(-c3ccco3)o2)cc1 | n | n | x | n | n | n | x
COc1cc(CCc2ccc3c(c2)OCO3)oc(=O)c1 | x | n | x | n | n | n | x
Cc1cc(C(=O)CN2C(=O)c3ccccc3C2=O)c(C)n1C1CC1 | n | n | n | n | n | n | x
Cc1cc(C)c2c(N)c(C(=O)NN3CC(=O)N(c4ccccc4)CC3=O)sc2n1 | x | n | x | n | n | n | x
SMILES | HMGR II inh | TNF death inh | ROMK mod | Calpain2 inh | zVAD death inh | 14-3-3 Bad inh | ROMK retest
Cc1ccc(NC(=O)/C=C/c2ccco2)nc1 | n | n | 4.5 | n | n | n | n
C/C(=N\Nc1cccc(C(F)(F)F)c1)c1ccc(O)cc1 | n | n | n | n | n | n | x
CCn1c(CCNC(=O)c2ccc(Cl)cc2)n[nH]c1=S | n | n | n | n | n | n | x
O=C(Nc1cc(S(=O)(=O)N2CCOCC2)ccc1O)c1ccc(NS(=O)(=O)c2ccc(Cl)s2)cc1 | n | n | n | n | n | n | x
C=C(C)COc1ccc(-c2nc(N)ncc2-c2ccc(OC)cc2)c(O)c1 | n | n | x | n | n | n | x
CCOC(=O)c1c(C)n(C)c2ccc(OCC(O)Cn3nc(C)cc3C)cc12 (centres undefined) | n | n | x | n | n | n | 0.0668
COc1cc(C2C3=C(Nc4ncnn42)c2ccccc2CC3)cc(OC)c1OC (centres undefined) | n | n | 3.9 | n | n | n | n
CCCC1=C(C(=O)OCC)C(c2cccs2)C(C#N)=C(N)O1 (centres undefined) | n | n | 2.28 | n | n | n | n
O=C(O)c1cc2c(s1)-c1ccccc1OC2 | n | n | x | n | n | n | u
CCOC(=O)c1ccc(N2C(=O)c3n[nH]c(-c4ccco4)c3C2c2cccc([N+](=O)[O-])c2)cc1 (centres undefined) | n | n | n | n | n | n | x
CSc1ccccc1C(=O)C1CCCN(C(=O)CCN2CCCO2)C1 (centres undefined) | n | n | n | n | n | n | x
O=C(C1CC(Cl)CN1S(=O)(=O)c1ccc(Cl)cc1)N1CCOCC1 (centres undefined) | n | n | -2 | n | n | n | n
CCOC(=O)CSC1=NC(=O)/C(=C/c2ccc(Br)cc2)S1 | n | n | n | n | n | n | 0.0614
COc1ccc(F)cc1C(=O)C1CCCN(C(=O)c2cccc(N(C)C)c2)C1 (centres undefined) | n | n | x | n | n | n | x
CC(=O)NC12CC3CC(C1)CC(C(=O)OCC(=O)Nc1ncc(Cl)cc1Cl)(C3)C2 | n | n | -4 | n | n | n | n
Cc1ccc(SCCN)cc1C | n | n | -3 | n | n | n | 0.068
COc1ccc(CCCC(=O)NCc2ccccc2)cc1C | n | n | 4 | n | n | n | n
CCOC(=O)c1c(CSC(=N)N)n(-c2ccc(C)cc2)c2cc(Br)c(OC(C)=O)cc12 | n | n | x | n | n | n | 0.0447
CSc1cccc(NC(=O)C2CCCN2S(=O)(=O)c2ccc(Br)s2)c1 (centres undefined) | n | n | -3.1 | n | n | n | 0.061
Cc1cc(F)ccc1NC(=O)C1CCCO1 (centres undefined) | n | n | n | n | n | n | x
O=C(COC(=O)c1cc[n+]([O-])cc1)NCC12CC3CC(CC(C3)C1)C2 | n | n | n | n | n | n | x
CCCCn1c(NCc2cccs2)nc2ccccc21 | n | n | n | n | n | n | x
